# Assay results published in PubChem BioAssay (NCI).
# This is part of a sample that, as a whole, favours compounds with a hit. Of some 83,000 tested, about 20% had one in any assay.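 Note: values are percent growth. 100 is the growth of untreated cells, values between 100 and 0 indicate rising inhibition; between -100 and 0 indicates cell death.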 Activity calls are given as the source filed them. The calls were made as follows: active = growth percent below 10; inactive = the rest.
# Tested on: NCI-H460 lung
# Test: NCI-60 one-dose screen, 48 h (100 = growth as untreated, 0 = no growth, -100 = all killed)
# Details: 10 µM unless noted
row,SMILES,growth
1,O=C(Nc1cccc(-n2cc(-c3ccncc3)c(-c3ccc(O)c(Cl)c3)n2)c1)Nc1ccc(Cl)c(C(F)(F)F)c1,3.16% (active)
2,CCOc1ccccc1C(=O)OCC(=O)Nc1cccc(S(=O)(=O)N(C)C)c1,102% (inactive)
3,Cn1c(N)c(N=O)c(=O)[nH]c1=O,107% (inactive)
4,Cc1nn(-c2ccc(Br)cc2)c2nc3c(nc12)C(=O)C(=O)c1ccccc1-3,97.3% (inactive)
5,Cc1nn(-c2ccccc2)c2nc(Cl)c(/C=C/C(=O)c3ccccc3)c(-c3ccccc3)c12,106% (inactive)
6,S=C(Nc1ccc(C2=NCCN2)cc1)Nc1ccc(C2=NCCN2)cc1,106% (inactive)
7,COc1ccc(C(=O)/C=C/c2c(Cl)nc3c(c(C)nn3-c3ccccc3)c2-c2ccc(Br)cc2)cc1,106% (inactive)
8,O=C1c2ccccc2-c2c1nc1ccccc1[n+]2[O-],102% (inactive)
9,Cc1c(C(N)=O)sc2c1c(=O)n(Cc1ccccc1)c1nnc(S(=O)(=O)CC(=O)Nc3ccc(Cl)cc3)n21,-20.8% (active)
10,OCCOc1c(Cl)cc(Cl)cc1Cl,108% (inactive)
11,O=C1Nc2ccc(F)cc2/C1=C/c1nc(-c2ccc(F)cc2)n2ccccc12,99.2% (inactive)
12,CCOC(=O)C(C(C)=O)c1nc2sc3cc(Cl)ccc3n2c(=N)c1C#N (stereo not drawn),96.1% (inactive)
13,Cc1nn(-c2ccc(Cl)cc2)c2nc3c(nc12)c(=O)oc1ccccc13,109% (inactive)
14,Cc1nn(-c2ccccc2)c2ncc3c(c12)C(=O)N(Cc1ccccc1)C3=O,4.79% (active)
15,OC(CCC(O)(c1ccccc1)c1ccccc1)(c1ccccc1)c1ccccc1,19.9% (inactive)
16,S=C(c1ccccc1)N1CCN(c2cccc(Cl)c2)CC1,111% (inactive)
17,COc1cc(OC)c2cc(C(=O)O)c(=O)oc2c1,95.3% (inactive)
18,Cc1c(C(N)=O)sc2ncn(Cc3ccccc3)c(=O)c12,108% (inactive)
19,O=C1CN(CO)C(=O)CN1CO,104% (inactive)

row,SMILES,growth
1,O=C(COC(=O)[C@H](C[Se][Se]C[C@H](NC(=O)c1ccc(Br)cc1F)C(=O)OCC(=O)c1ccc(F)cc1)NC(=O)c1ccc(Br)cc1F)c1ccc(F)cc1,-35.6% (active)
2,CCOC(=O)C1C(=O)OC2CCCCC21 (stereo not drawn),110% (inactive)
3,COC(=O)[C@]1(CCSC)N[C@H](c2cn(-c3ccccc3)nc2C)[C@@H]2C(=O)N(c3ccccc3)C(=O)[C@@H]21,106% (inactive)
4,Cc1c(C(N)=O)sc2c1c(=O)n(Cc1ccccc1)c1nnc(SCC(=O)Nc3ccc(Cl)cc3)n21,-12.3% (active)
5,O=C1OC(c2ccc(-c3ccccc3)cc2)=C/C1=C/c1cccs1,105% (inactive)
6,Oc1ccccc1/C=N\Nc1ccccc1,30.9% (inactive)
7,CCCCn1c(Cc2ccc(Cl)cc2)nc2cc(OC)c(OC)cc2c1=O,90.6% (inactive)
8,Cn1[nH]cc(/C=N/C(N)=O)c1=O,109% (inactive)
9,Cc1[nH]n(C(N)=S)c(=O)c1N=Nc1ccc(F)c(Cl)c1,114% (inactive)
10,CCSc1nnc2n(Cc3ccccc3)c(=O)c3c(C)c(C(N)=O)sc3n12,109% (inactive)
11,Cc1cc(C)c(OC(=O)CSc2nc3ccccc3c(=O)n2CCc2ccccc2)cc1C,74.1% (inactive)
12,NC(=O)SCC(=O)Nc1ccccc1-c1ccccc1,116% (inactive)
13,Cc1nn(-c2ccc(Cl)cc2)c2nc3c(nc12)C(=O)C(=O)c1ccccc1-3,5.27% (active)
14,O=C(c1ccccc1)c1ccccc1Cl,104% (inactive)
15,COc1cc(OC)c2sc(-c3ccc(-n4cncc4-c4ccc(N)cc4)cc3)nc2c1,78.7% (inactive)
16,O=C(CSc1nc2c(n1Nc1ccccc1)-c1ccccc1SC2)Nc1nc(-c2ccc(Cl)cc2)cs1,77% (inactive)
17,CN=C(NC)N/N=C(C)\C=N\NC(=NC)NC,104% (inactive)
18,OC(Cc1cccnc1)c1ccccc1 (stereo not drawn),98% (inactive)
19,N#Cc1c(N2CCOCC2)nc2sc3cc(Cl)ccc3n2c1=N,91.4% (inactive)
